In the supplement of paper PMC12494721:
Counter-ions that a name gives are not always drawn.

What was measured:
Conditions in all cases: incubation time: 27 h, anaerobic, 37 °C;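 for the amine columns active = adjusted P below 0.05 in both replicates with a change the same way and a mean fold change under 0.8 or over 1.25; inactive = the rest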
[1] = tested on: Clostridium sporogenes DSM 1664; assay: growth (OD595) fold change vs plate DMSO controls (fold change (ratio)); higher = more growth
Outline: (§1)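 Growth is calculated as fold change against the median of the DMSO control wells on each plate. Readings at 595 nm from anaerobic mGAM cultures (96-well, 27 h, 37 °C) were blank-subtracted, background-corrected with 20 µM compound solutions in water, and converted to OD by a calibration factor of 5. Fold changes above 1.5 were recorded as NA, and results are means of 2 biological replicates.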

Escherichia coli IAI1 [2] = assay: as above
Outline: as §1

[3] = tested on: Klebsiella aerogenes DSM 30053; assay: as above
Outline: as §1

[4] = tested on: Ruminococcus gnavus DSM 108212; assay: as above
Outline: as §1

[5] = tested on: Klebsiella aerogenes DSM 30053; assay: fold change of Histamine concentration vs plate DMSO controls (fold change (ratio)); higher = more amine produced, active = hit call of the paper (significant change in both replicates, either direction)
Outline: (§2)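 Using LC–triple-quadrupole MS with dynamic MRM, amines were quantified against external calibration curves and corrected for drift within each batch. Samples were whole anaerobic mGAM cultures of four gut strains, grown 27 h at 37 °C from OD 0.1 before 1:1 dilution, extracted with cold acetonitrile/methanol containing 0.1% formic acid and centrifuged. Compounds were present at 20 µM final (sweeteners at 50 µM final). The numbers are fold changes versus plate DMSO controls, each the mean of 2 biological replicates.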

[6] = tested on: Clostridium sporogenes DSM 1664; assay: fold change of Tryptamine concentration vs plate DMSO controls (fold change (ratio)); higher = more amine produced, active = hit call of the paper (significant change in both replicates, either direction)
Outline: as §2

[7] = tested on: Ruminococcus gnavus DSM 108212; assay: as above
Outline: as §2

Escherichia coli IAI1 [8] = assay: fold change of Putrescine concentration vs plate DMSO controls (fold change (ratio)); higher = more amine produced, active = hit call of the paper (significant change in both replicates, either direction)
Outline: as §2

[9] = tested on: Klebsiella aerogenes DSM 30053; assay: as above
Outline: as §2

Escherichia coli IAI1 [10] = assay: fold change of Cadaverine concentration vs plate DMSO controls (fold change (ratio)); higher = more amine produced, active = hit call of the paper (significant change in both replicates, either direction)
Outline: as §2

[11] = tested on: Klebsiella aerogenes DSM 30053; assay: as above
Outline: as §2

[12] = tested on: Ruminococcus gnavus DSM 108212; assay: fold change of 2-Phenylethylamine concentration vs plate DMSO controls (fold change (ratio)); higher = more amine produced, active = hit call of the paper (significant change in both replicates, either direction)
Outline: as §2

SMILES	growth [1]	growth (Escherichia coli IAI1 [2])	growth [3]	growth [4]	fold change of Histamine concentration [5]	fold change of Tryptamine concentration [6]	fold change of Tryptamine concentration [7]	fold change of Putrescine concentration (Escherichia coli IAI1 [8])	fold change of Putrescine concentration [9]	fold change of Cadaverine concentration (Escherichia coli IAI1 [10])	fold change of Cadaverine concentration [11]	fold change of 2-Phenylethylamine concentration [12]
CN(C)c1ccc(O)c2c1C[C@H]1C[C@H]3[C@H](N(C)C)C(=O)C(C(N)=O)=C(O)[C@@]3(O)C(=O)C1=C2O [Minocycline hydrochloride] (20 µM)	0.0113	0.0671	0.394	0.158	0.996 (inactive)	0.0198 (active)	0.14 (active)	0.287 (active)	0.866 (inactive)	0.278 (active)	0.681 (active)	0.142 (active)
CN1CCC(=C2c3ccccc3Sc3ccccc32)CC1 [Pimethixene maleate] (20 µM)	1.13	0.985	0.967	1.26	1.02 (inactive)	1.01 (inactive)	0.87 (inactive)	0.974 (inactive)	0.991 (inactive)	1.02 (inactive)	0.993 (inactive)	0.865 (inactive)
Cc1ccc(-c2cc(C(F)(F)F)nn2-c2ccc(S(N)(=O)=O)cc2)cc1 [Celecoxib] (20 µM)	0.912	1.03	1	1.11	1.09 (inactive)	0.967 (inactive)	0.927 (inactive)	1.03 (inactive)	0.991 (inactive)	1.06 (inactive)	0.99 (inactive)	0.87 (inactive)
CCOC(=O)OC(C)OC1=C(C(=O)Nc2ccccn2)N(C)S(=O)(=O)c2ccccc21 (stereo not given) [Ampiroxicam] (20 µM)	1.02	0.978	1.03	1.1	0.908 (inactive)	0.998 (inactive)	0.999 (inactive)	0.976 (inactive)	0.998 (inactive)	0.983 (inactive)	1.01 (inactive)	0.99 (inactive)
CCN(CC)CCOc1ccc(C(=C(Cl)c2ccccc2)c2ccccc2)cc1 [(Z,E) Clomiphene citrate] (20 µM)	1.06	1	1.02	1.01	0.973 (inactive)	1.05 (inactive)	0.655 (active)	0.961 (inactive)	0.981 (inactive)	0.955 (inactive)	1.01 (inactive)	0.804 (inactive)
O=c1[nH]c(=O)n([C@H]2C[C@H](O)[C@@H](CO)O2)cc1F [Floxuridine] (20 µM)	0.467	0.882	0.907	1.41	0.675 (active)	0.514 (inactive)	0.748 (active)	0.593 (active)	0.903 (inactive)	0.889 (inactive)	1.02 (inactive)	0.884 (inactive)
Nc1nc(CC(=O)Nc2ccc(CCNC[C@H](O)c3ccccc3)cc2)cs1 [Mirabegron] (20 µM)	1.09	1.01	1.13	0.987	0.931 (inactive)	1.02 (inactive)	0.999 (inactive)	0.977 (inactive)	1.01 (inactive)	1.06 (inactive)	1.01 (inactive)	1.05 (inactive)
Clc1ccc(C(Cn2ccnc2)OCc2c(Cl)cccc2Cl)c(Cl)c1 (stereo not given) [Isoconazole] (20 µM)	0.999	0.858	0.862	0.0371	1 (inactive)	0.846 (inactive)	0.265 (active)	1.01 (inactive)	1.01 (inactive)	0.966 (inactive)	1 (inactive)	0.289 (active)
CCN(CC)CCNC(=O)c1cc(S(C)(=O)=O)ccc1OC [Tiapride hydrochloride] (20 µM)	0.729	0.484	0.715	0.09	0.997 (inactive)	0.999 (inactive)	1 (inactive)	1.01 (inactive)	0.992 (inactive)	1.03 (inactive)	1 (inactive)	0.956 (inactive)
O=C(C1CCCCC1)N1CC(=O)N2CCc3ccccc3C2C1 (stereo not given) [Praziquantel] (20 µM)	1.01	0.975	0.99	0.82	1.06 (inactive)	0.989 (inactive)	1.03 (inactive)	0.947 (inactive)	1.02 (inactive)	1.02 (inactive)	0.978 (inactive)	0.992 (inactive)
CC(C)(C)NCC(O)CSc1nc(-c2ccc(C(N)=O)s2)cs1 (stereo not given) [Arotinolol hydrochloride] (20 µM)	1.07	1.02	1.02	1.01	1.01 (inactive)	1.01 (inactive)	1.05 (inactive)	0.978 (inactive)	1 (inactive)	0.928 (inactive)	0.989 (inactive)	1.1 (inactive)
N[C@@H](CCC(=O)N[C@@H](CS)C(=O)NCC(=O)O)C(=O)O [Glutathione] (20 µM)	1.1	1.04	1.04	1.22	0.965 (inactive)	1.1 (inactive)	1.01 (inactive)	1.04 (inactive)	1.01 (inactive)	1.03 (inactive)	1.01 (inactive)	1.02 (inactive)
CCc1cccc(CC)c1NC(=O)CN(CC(=O)O)CC(=O)O [Etifenin] (20 µM)	1.08	1	1.08	1.1	0.925 (inactive)	1.02 (inactive)	0.951 (inactive)	0.998 (inactive)	1 (inactive)	0.987 (inactive)	1.02 (inactive)	0.924 (inactive)
NCCCCCC(=O)O [Aminocaproic acid] (20 µM)	0.927	1.04	1.04	1.06	0.969 (inactive)	1.08 (inactive)	1.04 (inactive)	1.11 (inactive)	0.996 (inactive)	0.983 (inactive)	1.02 (inactive)	1.09 (inactive)
CN(Cc1ccc(C(C)(C)C)cc1)Cc1cccc2ccccc12 [Butenafine hydrochloride] (20 µM)	1.12	1.04	0.979	0.838	1.11 (inactive)	0.918 (inactive)	0.96 (inactive)	1.05 (inactive)	1.01 (inactive)	1.02 (inactive)	0.992 (inactive)	1.03 (inactive)
COc1cc(C(=O)NCc2ccc(OCCN(C)C)cc2)cc(OC)c1OC [Trimethobenzamide hydrochloride] (20 µM)	1.13	1.08	0.972	1.04	0.877 (inactive)	1.12 (inactive)	1.04 (inactive)	1.05 (inactive)	0.835 (inactive)	1.02 (inactive)	0.903 (inactive)	1.05 (inactive)
Cc1nc(=O)c2cc(CN(C)c3ccc(C(=O)N[C@@H](CCC(=O)O)C(=O)O)s3)ccc2[nH]1 [Raltitrexed] (20 µM)	1.11	1	1.02	1.21	1 (inactive)	1.17 (inactive)	1.06 (inactive)	0.924 (inactive)	0.968 (inactive)	0.943 (inactive)	1.05 (inactive)	1.06 (inactive)
CCN(CC)CCOC(=O)C(c1ccccc1)C1CCCCC1 (stereo not given) [Drofenine hydrochloride] (20 µM)	0.967	0.977	1	0.939	1.03 (inactive)	0.99 (inactive)	0.866 (inactive)	1.06 (inactive)	1.01 (inactive)	1.04 (inactive)	0.992 (inactive)	0.921 (inactive)
NC(=O)OCC(COC(N)=O)c1ccccc1 [Felbamate] (20 µM)	1.07	0.986	0.988	0.902	0.989 (inactive)	1.02 (inactive)	1.05 (inactive)	1 (inactive)	0.993 (inactive)	1.05 (inactive)	0.985 (inactive)	1.07 (inactive)
CCN[C@H]1CN(CCCOC)S(=O)(=O)c2sc(S(N)(=O)=O)cc21 [Brinzolamide] (20 µM)	1.17	1.04	1	1.04	1 (inactive)	1.02 (inactive)	0.944 (inactive)	1.05 (inactive)	0.989 (inactive)	1.01 (inactive)	1 (inactive)	0.899 (inactive)
CO[C@H]1/C=C/O[C@@]2(C)Oc3c(C)c(O)c4c(O)c(c(/C=N/N5CCN(C6CCCC6)CC5)c(O)c4c3C2=O)NC(=O)/C(C)=C\C=C\[C@H](C)[C@H](O)[C@@H](C)[C@@H](O)[C@@H](C)[C@H](OC(C)=O)[C@@H]1C [Rifapentine] (20 µM)	0.0116	0.42	0.784	0.198	0.572 (active)	0.0208 (active)	0.145 (active)	0.829 (inactive)	0.583 (active)	1.92 (active)	1.06 (inactive)	0.128 (active)
CCN1CCN(c2cc3c(cc2F)c(=O)c(C(=O)O)cn3C2CC2)CC1 [Enrofloxacin] (20 µM)	0.0184	0.0344	0.107	1.29	0.0794 (active)	0.0498 (active)	0.982 (inactive)	0.658 (inactive)	0.619 (active)	0.204 (active)	0.938 (inactive)	1.05 (inactive)
CC(C)[C@H](N)C(=O)OCC(CO)OCn1cnc2c(=O)nc(N)[nH]c21 (stereo not given in full) [Valganciclovir hydrochloride] (20 µM)	1.1	0.991	1.03	0.987	0.998 (inactive)	0.983 (inactive)	0.964 (inactive)	1.01 (inactive)	1.01 (inactive)	1.01 (inactive)	1.01 (inactive)	0.926 (inactive)
CCCNC(=O)NS(=O)(=O)c1ccc(Cl)cc1 [Chlorpropamide] (20 µM)	0.913	1.03	0.983	1.03	1.17 (inactive)	0.956 (inactive)	1.13 (inactive)	0.938 (inactive)	1.03 (inactive)	0.993 (inactive)	1.1 (inactive)	1.31 (active)
Nc1c2c(nc3ccccc13)CCCC2 [Tacrine hydrochloride] (20 µM)	0.896	0.951	0.932	0.696	1.05 (inactive)	1.03 (inactive)	1.12 (inactive)	0.945 (inactive)	0.94 (inactive)	1.04 (inactive)	1.15 (inactive)	1.32 (active)
